Several values for one entry are separate records, joined by “and”; a condition that tells them apart may be missing. Equal values may be shown once. The campaign covered roughly 350,000 compounds. About 31,000 (8.9%) were called active. Where a call stands in place of a potency, no number is given. Another 15% or so got no clear call; they are omitted. This is one part of a sample in which actives are shown more often than they occur. Calls follow the shape of the dose curve; as a rule, active = well fitted inhibition curve with a large enough effect; inconclusive = small, poorly fitted or top-dose-only effect; inactive = no such curve, though single readings can be large or run the other way. Where a structure was tested more than once in an assay, its records may differ in their call.
These compounds were tested against Histone-lysine N-methyltransferase EHMT2 (Homo sapiens) (UniProt Q96KQ7) (assay: qHTS Assay for Inhibitors of Histone Lysine Methyltransferase G9a). Conditions: G9a H3K9 monomethylation, AlphaScreen, 2 h; series mostly up to 102 µM.
Method in brief: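 Signal arises when biotinylated H3K9 peptide, once monomethylated, bridges streptavidin donor and antibody-captured acceptor beads. Enzyme at 20 nM was preincubated 15 min with test compounds; peptide 500 nM and SAM 20 uM then reacted for 2 h.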
Also: nearly all actives have a fitted effect of over 75% in size.
Potency is read from the fitted curve at half-maximal effect.

Sequence of Histone-lysine N-methyltransferase EHMT2 (Homo sapiens) (Q96KQ7 913-1193 limits assumed): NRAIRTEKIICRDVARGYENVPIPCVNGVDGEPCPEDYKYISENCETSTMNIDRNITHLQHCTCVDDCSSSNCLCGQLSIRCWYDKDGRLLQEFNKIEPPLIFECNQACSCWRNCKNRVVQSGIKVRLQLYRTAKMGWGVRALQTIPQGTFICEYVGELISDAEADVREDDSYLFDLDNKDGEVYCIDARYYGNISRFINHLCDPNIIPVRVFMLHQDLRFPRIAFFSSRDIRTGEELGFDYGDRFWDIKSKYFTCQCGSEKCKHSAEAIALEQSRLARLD

Row | Compound | activity, negative = inhibition | Potency
1 | O=C(c1ccccc1[N+](=O)[O-])N1CCC2(CC1)OCCO2 | inactive | –
2 | Oc1cc2c(cc1CN1CCN(c3ccccc3)CC1)OCO2 | – | 10 µM (active)
3 | CCCOC(=O)C1C2c3ccccc3C(c3ccccc32)C1C(=O)O (stereo unspecified) | inactive | –
4 | CCC1(C)CC(=O)NC1=O (stereo unspecified) | 28.2% [at 12.7 µM] (inactive) | –
5 | CC(C)c1ccc(OCC(=O)N2CCCN(C)CC2)cc1 | inactive | –
6 | O=C(C1CCN(CC2CCCCC2)CC1)N1CCCC1 | – | 8.91 µM (active)
7 | O=C(c1cc2nc(-c3ccccc3)cc(-c3ccccc3)n2n1)N1CCC2(CC1)OCCO2 | 17.4% [at 12.7 µM] (inactive) | –
8 | c1ccc(Cc2nn3c(Cn4cnc5ccccc54)nnc3s2)cc1 | – | 3.16 µM (active)
9 | CC(C)n1c(=O)c(C=Nc2ccc(Br)cc2)c(O)n(Cc2ccco2)c1=O | inactive | –
10 | COCCNC(=O)CN1C2CCC1CC(O)(c1cccnc1)C2 (stereo unspecified) | inactive | –
11 | N#Cc1ccc(Cn2cc(C(=O)c3ccco3)c3ccccc32)cc1 | 6.49% [at 59 µM] (inactive) | –
12 | CC(=O)Cc1ccc(OC(C)C)cc1 | inactive | –
13 | CN(C)c1ccc(NC(=O)CN2C3CCCC2CC(NC(=O)c2ccccc2)C3)cc1 (stereo unspecified) | – | 50.1 µM (active)
14 | O=C(COC(=O)Cc1ccccc1)Nc1ccc(F)cc1 | inactive | –
15 | c1ccc2sc(C3CCCNC3)nc2c1 (stereo unspecified) | – | 44.7 µM (active)
16 | c1cncc(CNC2=NCCC2)c1 | 11.8% [at 59 µM] (inactive) | –
17 | Cn1c(C(=O)N2CCC(C(=O)N3CCC4(CC3)OCCO4)CC2)cc2sccc21 | inactive | –
18 | Nc1ccc(C(=O)N/N=C2/CN3CCC2CC3)cc1 | inactive | –
19 | CN(C)C(=O)NC(O)C(Cl)(Cl)Cl (stereo unspecified) | inactive | –
20 | CCOP(=O)(OCC)C(NC(=O)c1ccc(OC)cc1)C(Cl)(Cl)Cl (stereo unspecified) | inactive | –
21 | CC(=NCC1CCCO1)c1c(O)n(-c2ccccc2)c(=O)[nH]c1=O (stereo unspecified) | inactive | –

Row | Compound | activity, negative = inhibition | Potency
22 | CC1=C(C(=O)Nc2ccccc2)S(=O)(=O)CCO1 | inactive | –
23 | Fc1ccc(N2CCN(Cc3ccc4c(c3)OCO4)CC2)cc1 | – | 8.91 µM (active)
24 | CC(C)c1c(CN(C)C(C)Cc2ccccc2)n(C)n(-c2ccccc2)c1=O (stereo unspecified) | 6.73% [at 59 µM] (inactive) | –
25 | Cc1cccc(-n2c(O)c(C=NC34CN5CN(CN(C5)C3)C4)c(=O)[nH]c2=O)c1 | – | 50.1 µM (active)
26 | C[N+]1(C)CCOC(O)(c2ccc(-c3ccc(C4(O)C[N+](C)(C)CCO4)cc3)cc2)C1 (stereo unspecified) | – | inactive and 50.1 µM (active) and 20 µM (active)
27 | NCCc1ccc(S(=O)(=O)F)cc1 | inactive | –
28 | c1ccc(CCCCN2CCC(c3ccccc3)CC2)cc1 | inactive | –
29 | CCOP(=O)(OCC)C(NC(=O)NC)C(N)=O (stereo unspecified) | inactive | –
30 | CN(C)P(=S)(Nc1ccccc1)C(Cl)(Cl)Cl (stereo unspecified) | inactive | –
31 | COc1ccc(CNCCc2ccc3c(c2)OCO3)c(OC)c1OC | – | 8.91 µM (active)
32 | CC[C@]1(C)CC(=O)NC1=O | -2.16% [at 12.7 µM] (inactive) | –
33 | Cc1ccc(-n2c(-c3ccc([N+](=O)[O-])cc3)nc3ccccc3c2=O)cc1 | inactive | –
34 | Cn1c(O)c(C=NCCCC(=O)O)c(=O)n(C)c1=O | inactive | –
35 | O=C(CCCn1c(=O)[nH]c2cc(Cl)ccc2c1=O)N1CCC2(CC1)OCCO2 | inactive | –
36 | COc1ccc(C(=O)C2CN(C)CC2C(=O)c2ccc(OC)cc2)cc1 (stereo unspecified) | inactive | –
37 | CC(=O)NBr | inactive | –
38 | Cc1cccc(OP(=O)(Oc2cccc(C)c2)OC(c2ccccc2)C(F)(F)F)c1 (stereo unspecified) | inactive | –
39 | NC(=O)Cn1cc(C(=O)c2ccccc2F)c2ccccc21 | inactive | –
40 | COC(=O)C1=C(c2cccc(OCc3ccccc3)c2)C[C@@H]2CC[C@H]1N2C(=O)NNCc1ccccc1 | 2.91% [at 2.33 µM] (inactive) | –
41 | CC(C)N(CC#CCC1(O)c2ccccc2-c2ccccc21)C(C)C | -6.71% [at 59 µM] (inactive) | –
42 | C=CCN1C(=O)C2(C(C(=O)OCC)=C(N)Oc3c2c(=O)oc2ccccc32)c2ccccc21 (stereo unspecified) | 10.8% [at 59 µM] (inactive) | –

Row | Compound | activity, negative = inhibition | Potency
43 | NC(=O)Nc1cccc(C(F)(F)F)c1 | 2.76% [at 59 µM] (inactive) | –
44 | Cc1ccc(-n2c(O)c(C=NCC3CCCO3)c(=O)[nH]c2=O)c(C)c1 (stereo unspecified) | 48.7% [at 12.7 µM] (inactive) | –
45 | CC[C@H]1CN2CCc3cc(OC)c(OC)cc3[C@@H]2C[C@@H]1C[C@H]1NCCc2cc(OC)c(OC)cc21 | inactive | –
46 | CCCC(C)n1[nH]c(=O)c2c1NC(=O)CSC2c1ccc(OC)c(OC)c1 (stereo unspecified) | inactive | –
47 | NCC(O)c1ccc(O)cc1 (stereo unspecified) | -5.15% [at 2.33 µM] (inactive) and 25.4% [at 12.7 µM] (inactive) | –
48 | O=[N+]([O-])c1cnc2ccc3ccccc3c2c1 | – | 50.1 µM (active)
49 | COc1ccc(-n2c(-c3ccccc3)nc3ccccc3c2=O)cc1 | inactive | –
50 | O=C(CN1CCCC1=O)NCCc1ccccc1 | 27.1% [at 12.7 µM] (inactive) | –
51 | CC(C(=O)Nc1ccc(Cl)cc1Cl)N1CC=C(c2ccccc2)CC1 (stereo unspecified) | inactive | –
52 | OC(Cn1c2ccccc2c2ccccc21)C[n+]1ccccc1 (stereo unspecified) | inactive | –
53 | Cn1c(O)c(C=NCCN2CCNCC2)c(=O)n(C)c1=O | -6.35% [at 59 µM] (inactive) | –
54 | Cc1nn(Cc2ccccc2Cl)c(Cl)c1C(=O)OC(C(=O)NC(N)=O)C(C)C (stereo unspecified) | inactive | –
55 | Cc1ccc(-c2nn(CCC#N)cc2C(=O)O)cc1C | inactive | –
56 | COC(=O)C1=C(c2ccc(F)cc2OCc2ccccc2)C[C@@H]2CC[C@H]1N2C(=O)NCc1ccc2[nH]ccc2c1 | 4.96% [at 0.501 µM] (inactive) | –
57 | CCOC(=O)c1ncn2c1[C@@H]1CCCN1C(=O)c1cc(OC)ccc1-2 | inactive | –
58 | Cc1ccccc1NC(=O)COC(=O)c1cc(C)n(C2CC2)c1C | inactive | –
59 | O=C(COC(=O)c1ccccc1)Nc1ccc(Cl)cc1C(=O)c1ccccc1 | inactive | –
60 | CCOC(=O)C1CCN(Cc2coc3ccc(Cl)cc3c2=O)CC1 | – | 3.16 µM (active)
61 | N#CC(C#N)=Cc1cc(O)c(O)c([N+](=O)[O-])c1 | – | 14.1 µM (active) and 15.8 µM (active)
